L3MBTL1 block = blocks human L3MBTL1 | Q9Y468 | AlphaScreen L3MBTL1–H3K9me1 peptide binding | Potency, µM (doses to about 57.1 µM), actives largely listed as inhibitors | hit rate 0.66% among 230,000; also: nearly all actives have a fitted effect of over 60% in size
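AlphaScreen proximity signal between nickel-chelate acceptor and streptavidin donor beads (final 10 ug/mL) reports binding of 50 nM L3MBTL1 to 75 nM biotin-H3 K9me1 peptide; complex incubated with compounds 30 min at room temperature; cefsulodin titration as control.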
G9a block = G9a (human) methyltransferase inhibition | G9a H3K9 monomethylation, AlphaScreen, 2 h | Potency, µM (highest dose often 102 µM), usual class: inhibitors | hit rate 8.8% among 350,000; also: nearly all actives have a fitted effect of over 75% in size
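AlphaScreen detection with an anti-monomethyl H3K9 antibody quantified product after a 2 h room-temperature reaction containing 500 nM biotinylated H3K9 peptide, 20 µM SAM and 20 nM enzyme, which had been preincubated 15 min with compound.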
JMJD2A Tudor = JMJD2A Tudor domain (human) inhibition; O75164; AlphaScreen JMJD2A-Tudor / H3K4me3 peptide binding; Potency, µM (top dose mostly 114 µM), actives largely listed as inhibitors; hit rate 4.4% among 390,000; AID 504339; also: nearly all actives have a fitted effect of over 50% in size
PI5P4Ka inh = PI5P4K alpha (human) kinase inhibition; AID 652105; PI5P4Kalpha enzyme, ADP-Glo luminescence, 60 min; hits give low values; max response, %; hit rate 1.2% among 330,000; active = max response of -50% or lower; inconclusive = between -30% and -50%; inactive = -30% or higher; also: value at the top dose of about 77 µM
Target sequence (P48426 whole entry, looked up): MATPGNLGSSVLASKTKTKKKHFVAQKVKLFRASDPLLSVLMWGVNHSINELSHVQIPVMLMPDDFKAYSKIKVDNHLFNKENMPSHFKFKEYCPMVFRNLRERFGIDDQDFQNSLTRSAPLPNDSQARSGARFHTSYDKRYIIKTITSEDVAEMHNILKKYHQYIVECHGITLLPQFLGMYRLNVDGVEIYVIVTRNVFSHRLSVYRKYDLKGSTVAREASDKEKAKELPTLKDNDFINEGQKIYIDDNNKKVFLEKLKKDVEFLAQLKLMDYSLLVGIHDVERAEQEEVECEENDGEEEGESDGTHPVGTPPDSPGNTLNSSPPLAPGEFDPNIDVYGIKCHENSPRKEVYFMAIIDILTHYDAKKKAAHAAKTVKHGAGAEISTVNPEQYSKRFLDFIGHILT
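ADP-Glo luminescence end-point after a 60 min room-temperature kinase reaction. PI5P4Kalpha and substrate in HEPES pH 7.4 buffer with EGTA, 0.1% CHAPS and 5% DMSO; ATP at 5 microM final.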
HP1b binding inh = inhibitors of HP1-beta chromodomain binding to methylated histone tails; P83916; AlphaScreen HP1-beta / biotin-H3K9me3 peptide binding; Potency, µM (highest dose often 114 µM), hits mostly inhibitors; hit rate 0.56% among 390,000; AID 540317; also: nearly all actives have a fitted effect of over 70% in size
Target sequence (P83916 whole entry, looked up): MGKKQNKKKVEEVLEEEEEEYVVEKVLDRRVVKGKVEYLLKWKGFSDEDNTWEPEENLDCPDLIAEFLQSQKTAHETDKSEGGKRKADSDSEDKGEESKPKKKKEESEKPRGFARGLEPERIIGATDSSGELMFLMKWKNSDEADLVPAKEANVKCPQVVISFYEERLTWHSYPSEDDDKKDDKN
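Compound inhibition of the preformed complex between 50 nM HP1-beta and 50 nM biotinylated H3K9me3 peptide was read by AlphaScreen. Buffer was PBS pH 7.4 with 0.01% Tween-20. Incubations ran 30 min at room temperature, with 10 ug/mL donor/acceptor beads.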
BAZ2B block = BAZ2B (human) inhibition; Q9UIF8; AID 504333; Potency, µM (titrated, usually from 114 µM), most hits filed as inhibitors; hit rate 4.4% among 360,000; AlphaScreen BAZ2B-H3K14Ac peptide displacement; also: nearly all actives have a fitted effect of over 60% in size
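AlphaScreen luminescence quantifies BAZ2B engagement of H3K14Ac peptide; the protein and biotinylated peptide are both at 50 nM final, buffer PBS pH 7.4 with 0.01% Tween-20, all steps at room temperature.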
Large screens that a line does not name were inactive; ! = a repeat was not active. Most compounds without a hit are left out; they make up all but 11% or so of the library. Unless noted, calls follow the shape of the dose curve; as a rule, active = well fitted inhibition curve with a large enough effect; inconclusive = small, poorly fitted or top-dose-only effect; inactive = no such curve, though single readings can be large or run the other way.

Fc1cccc(CNc2ncnc3ccc(-c4ccoc4)cc23)c1	none (no result: JMJD2A Tudor, PI5P4Ka inh, HP1b binding inh)
O=C(CN1C(=O)NC2(CCCCC2)C1=O)N1CCN(S(=O)(=O)c2ccc(Cl)s2)CC1	G9a block 18µM
COc1ccc(C=NNc2ccc([N+](=O)[O-])cc2S(=O)(=O)Nc2ccccc2C(=O)O)cc1OC	JMJD2A Tudor inconclusive, PI5P4Ka inh inconclusive (no result: G9a block, BAZ2B block)
Cc1[nH][nH]c(=O)c1C(c1ccccc1[N+](=O)[O-])C(C#N)C#N (stereo not given)	G9a block 39.8µM (no result: L3MBTL1 block)
CCc1ccccc1Nc1ncnc2c1cnn2-c1ccc(Cl)cc1	none (no result: L3MBTL1 block, PI5P4Ka inh)
COc1ccc(CNc2ncc(-c3cccc([N+](=O)[O-])c3)n2C)c(OC)c1OC	G9a block 31.6µM, JMJD2A Tudor 25.1µM, HP1b binding inh inconclusive, BAZ2B block 50.1µM
CCOC(=O)C1CCN(C(=O)CSCc2nc(-c3ccc(OCC)cc3)oc2C)CC1	none
CN(C)c1ncc2nc(-c3cccs3)c(=O)n(C3CC3)c2n1	none (no result: L3MBTL1 block, JMJD2A Tudor, PI5P4Ka inh, HP1b binding inh, BAZ2B block)
Fc1ccc(-c2nn3c(C4COc5ccccc5O4)nnc3s2)cc1 (stereo not given)	G9a block 3.2µM, JMJD2A Tudor inconclusive, HP1b binding inh inconclusive (no result: PI5P4Ka inh)
CCCNC(=O)c1cnc(Sc2ncc(C(F)(F)F)cc2Cl)n1C	BAZ2B block 50.1µM (no result: L3MBTL1 block)
N#Cc1ccc(C(=O)Nc2ccc3ccccc3c2)cc1	G9a block 45µM (no result: L3MBTL1 block)
CC(C)N(C(=O)CSc1nc2c([nH]1)c(=O)n(C)c(=O)n2C)c1ccccc1	G9a block 25µM
c1ccc2c(c1)OCC(c1nnc3sc(-c4ccc5c(c4)OCO5)nn13)O2 (stereo not given)	G9a block 5µM, HP1b binding inh inconclusive (no result: PI5P4Ka inh)
CCCc1cc(=O)oc2cc(OCc3nn[nH]n3)ccc12	G9a block inconclusive
CCc1ccc2[nH]c(=O)c(C3C(C#N)=C(N)Oc4c3ccc3cccnc43)cc2c1 (stereo not given)	JMJD2A Tudor inconclusive, PI5P4Ka inh -51, BAZ2B block inconclusive
O=C1C=CC(=O)N1c1cccc2cccnc12	PI5P4Ka inh -62 (no result: L3MBTL1 block, G9a block, BAZ2B block)
CCOC(=O)c1sc(N)c(C(=O)OC)c1C	none
C=CC#CC[N+]1(CC#Cc2ccccc2)CCOCC1	G9a block inconclusive, JMJD2A Tudor 40µM, PI5P4Ka inh -82, HP1b binding inh 35µM, BAZ2B block inconclusive
NC(=O)CC(NC(=O)c1ccccc1)c1ccc(N2CCCCCC2)c([N+](=O)[O-])c1 (stereo not given)	G9a block 50µM, JMJD2A Tudor 45µM, HP1b binding inh inconclusive, BAZ2B block inconclusive
Cc1ccc(-c2nn(CC(=O)NCC3CCCO3)c(=O)c3ccccc23)cc1 (stereo not given)	G9a block inconclusive (no result: PI5P4Ka inh)
COc1cc2[nH]c(=S)nc(NCCCOC(C)C)c2cc1OC	G9a block 45µM, JMJD2A Tudor inconclusive, BAZ2B block 50µM (no result: L3MBTL1 block)
COc1ccc([N+](=O)[O-])cc1NS(=O)(=O)c1ccccc1	L3MBTL1 block inconclusive, G9a block 0.79µM
CCCn1c(=O)c(C(=O)OCC)c(O)c2cc(Br)ccc21	G9a block inconclusive (no result: L3MBTL1 block)
CCN(CC)c1ccc(C(=O)N2CCC(c3c[nH]c4ccccc34)(c3c[nH]c4ccccc34)CC2)cc1	JMJD2A Tudor inconclusive, BAZ2B block inconclusive (no result: L3MBTL1 block, PI5P4Ka inh)
Cc1ccc(-n2c(SCc3ccccc3F)nc3[nH]ncc3c2=O)cc1Cl	JMJD2A Tudor inconclusive (no result: L3MBTL1 block, PI5P4Ka inh)
CN(C(=O)CSc1nnc(Nc2ccccc2F)s1)C1CCS(=O)(=O)C1 (stereo not given)	none (no result: G9a block, BAZ2B block)
CCOc1ccc(NC(=O)Cn2c(=O)n(CCCCCC(=O)NCc3ccccc3)c(=O)c3sccc32)cc1	none (no result: L3MBTL1 block, PI5P4Ka inh)
Cc1cc(C)cc(NC(=O)c2cc(S(=O)(=O)N3CCc4ccccc43)cn2C)c1	BAZ2B block inconclusive (no result: L3MBTL1 block, PI5P4Ka inh)
CCOC(=O)c1[nH]c2cc(OC)c(OC)cc2c1NC(=O)CN1CCN(c2ccc(OC)cc2)C(C)C1 (stereo not given)	G9a block 22µM, BAZ2B block 45µM (no result: L3MBTL1 block, JMJD2A Tudor, PI5P4Ka inh, HP1b binding inh)
CCCCOc1ccc(NC(=O)CSc2ccc(C(=O)O)cn2)cc1	none (no result: L3MBTL1 block, PI5P4Ka inh)
CC(=O)NCc1ccc(S(=O)(=O)N2CCCN(C)CC2)cc1	G9a block 79µM, JMJD2A Tudor 25µM (no result: L3MBTL1 block)
NS(=O)(=O)c1ccc(N/N=C/c2ccccc2C(=O)O)c([N+](=O)[O-])c1	L3MBTL1 block inconclusive
COc1cccc(-c2cc(C(F)(F)F)n3ncc(C(=O)OC(C)C)c3n2)c1	none (no result: L3MBTL1 block, PI5P4Ka inh)
Cc1noc(C)c1C(=O)N1CCC2(CC1)CN(c1ccccn1)C2	none (no result: L3MBTL1 block, JMJD2A Tudor, PI5P4Ka inh, HP1b binding inh, BAZ2B block)
Cc1ccc(/C=C/C(=O)OCC(=O)N2CC(=O)Nc3ccccc32)o1	G9a block 50µM, JMJD2A Tudor 56µM, BAZ2B block inconclusive (no result: L3MBTL1 block)
S=c1[nH]cc(-c2ccc(Cl)cc2)n1Cc1ccccc1	G9a block inconclusive
N#Cc1c(N)nc2c3c(sc(=N)c2c1N)NC(=O)CC3c1c(F)cccc1Cl (stereo not given)	PI5P4Ka inh -67, BAZ2B block inconclusive
CCCOc1cccc(C2C(C(=O)c3ccco3)=C(O)C(=O)N2CCN(CC)CC)c1 (stereo not given)	G9a block inconclusive
CCc1cccc(NC(=O)CN2C(=O)COc3ccc(S(=O)(=O)N4CCC(C)CC4)cc32)c1	none (no result: L3MBTL1 block, PI5P4Ka inh)
C#CCOCCOCCOCCNc1nc(N2CCN(C(=O)[C@H](Cc3cc4ccccc4[nH]3)n3cc([C@@H](N)C(C)CC)nn3)CC2)nc(N2CCN(C(=O)[C@H](CCCCN)n3cc([C@@H](N)CO)nn3)CC2)n1 (stereo not given in full)	BAZ2B block 25µM (no result: JMJD2A Tudor, PI5P4Ka inh, HP1b binding inh)
Cc1ccc(/C=C2/C(=N)N3N=C(CC(=O)N4CCCC4)SC3=NC2=O)o1	G9a block 32µM (no result: L3MBTL1 block)

Compound activity deposited in PubChem BioAssay by National Center for Advancing Translational Sciences (NCATS).
